Assay results reported in PubChem BioAssay (NCI).
“And” between values parts separate entries of the source, which are not always exact repeats. Equal values may be shown once. The panel holds about 83,000 compounds, 20% with a hit somewhere; the sample as a whole holds those more often.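 96-well plates, one dose, 48 hours. Percent growth reported; active if below 10.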 The source made the active and inactive calls.

What was measured:
Test in all cases: NCI-60 one-dose screen, 48 h (100 = growth as untreated, 0 = no growth, -100 = all killed)
Conditions in all cases: 10 µM unless noted
[1] = tested on: NCI-H23 lung
[2] = tested on: NCI-H226 lung
[3] = tested on: NCI-H322M lung
[4] = tested on: HOP-62 NSCLC
[5] = tested on: NCI-H460 lung
[6] = tested on: HOP-92 NSCLC
[7] = tested on: NCI-H522 lung
[8] = tested on: 786-0 renal
[9] = tested on: COLO 205 colon
[10] = tested on: DU-145 prostate
[11] = tested on: K-562 leukemia
[12] = tested on: MALME-3M melanoma
[13] = tested on: MDA-MB-231 breast
[14] = tested on: RXF 393 renal
[15] = tested on: SF-268 CNS
[16] = tested on: SF-295 CNS
[17] = tested on: SF-539 CNS
[18] = tested on: UACC-257 melanoma
[19] = tested on: M14 melanoma
[20] = tested on: A549/ATCC NSCLC

Measured: growth

CCCCOc1cc(C(=O)NCCN(CC)CC)c2ccccc2n1
inactive: [1] 88.7% and 106% | [2] 94.5% and 105% | [3] 100% and 94.7% | [4] 99.4% and 102% | [5] 110% and 103% | [6] 45.8% and 51.7% | [7] 103% | [8] 90.6% and 99.9% | [9] 89.6% and 93.1% | [10] 109% and 106% | [11] 92.4% and 104% | [12] 93% and 106% | [13] 86.5% and 96.9% | [14] 80.7% and 94% | [15] 103% and 101% | [16] 92.5% and 97.5% | [17] 95.2% and 106% | [18] 62.2% | [19] 93.8% and 105%

CCc1c(CC(=O)O)c2cc(C)ccc2n1Cc1ccc(Cl)cc1
inactive: [1] 97.3% and 90% | [2] 94.9% and 97.8% | [3] 76.3% and 280% | [4] 94.7% and 70.2% | [5] 103% and 95.8% | [6] 88% and 91.7% | [7] 85% and 81.5% | [8] 106% and 47% | [9] 123% | [10] 106% and 105% | [11] 152% | [12] 95.1% and 200% | [13] 110% and 100% | [14] 76.8% | [15] 96.3% and 99.4% | [16] 91.6% and 84.9% | [17] 97.4% and 90.2% | [18] 87.7% | [19] 101% and 85.4%

COc1ccc(NC(=S)Nc2ccccn2)cc1
inactive: [1] 96% | [2] 86.2% | [3] 97% | [4] 97.9% | [5] 100% | [6] 77% | [7] 98.4% | [8] 90.4% | [9] 110% | [10] 93% | [11] 87.1% | [12] 80.6% | [13] 99% | [14] 121% | [15] 90.7% | [16] 94.6% | [17] 109% | [18] 104%

COc1cc2nc(N3CCC[C@@H](NC(=O)C4COc5ccccc5O4)C3)nc(N)c2cc1OC (stereo partly drawn)
inactive: [1] 99.6% and 99.7% | [2] 102% and 99.7% | [3] 96.1% and 102% | [4] 107% and 102% | [5] 105% and 107% | [6] 87% and 83% | [7] 96.4% and 93.9% | [20] 95.7% and 93.9% | [8] 97.4% and 96.9% | [9] 108% and 107% | [10] 107% and 108% | [11] 97.1% and 94.1% | [12] 101% and 109% | [13] 104% and 106% | [14] 105% and 88.6% | [15] 105% and 103% | [17] 104% and 101% | [18] 93.5% and 92% | [19] 105% and 101%

CC[N+](CC)(CC(=O)Nc1c(C)cccc1C)Cc1ccccc1
inactive: [1] 85.4% and 99.4% | [2] 87% and 97.8% | [3] 110% and 93.8% | [4] 85.2% and 93.2% | [5] 100% and 101% | [6] 112% and 90.7% | [7] 92% | [20] 106% and 98.5% | [8] 103% | [9] 103% | [10] 101% | [11] 94.7% | [12] 96.3% and 89.9% | [13] 75.7% and 97.2% | [14] 92.8% and 106% | [15] 91.9% and 104% | [16] 104% and 101% | [17] 111% and 102% | [18] 92.2% | [19] 95.3% and 100%

CN1CCN(CCC=C2c3ccccc3Sc3ccc(S(=O)(=O)N(C)C)cc32)CC1
-13.1% (active) and 40.5% (inactive): [12]
-83.1% (active) and 44% (inactive): [9]
active: [11] 1.04% and -15.5% | [18] -83.1% and -57.7% | [19] -67% and -79.2%
inactive: [1] 84.4% and 91% | [2] 111% and 108% | [3] 66.9% and 77.2% | [4] 75.9% and 83.8% | [5] 82.7% and 82% | [6] 29.4% | [7] 44.2% and 58.5% | [20] 69.3% and 79.6% | [8] 41.6% and 58.5% | [10] 88.1% and 101% | [13] 42.8% and 69.3% | [14] 30.4% and 60%

CCN(CC)CCOc1ccc(/C=N/Nc2nc3c([nH]2)c(=O)n(C)c(=O)n3C)cc1
inactive: [1] 89.8% and 103% | [2] 102% and 101% | [3] 109% and 94.1% | [4] 103% and 108% | [5] 109% and 105% | [6] 94.6% | [7] 84.8% and 93.3% | [8] 91.7% and 107% | [9] 112% and 111% | [10] 115% and 108% | [11] 109% and 103% | [12] 96.6% and 82.1% | [13] 103% and 87.4% | [14] 114% and 122% | [15] 111% and 102% | [16] 113% and 98.7% | [17] 97.2% and 95.5% | [18] 102% and 108% | [19] 96.7% and 97.6%

CCC(C)C1(C2CCCC2)NC(=O)NC1=O (stereo not drawn)
inactive: [1] 103% and 101% | [2] 113% and 108% | [3] 99.1% and 115% | [4] 98.6% and 102% | [5] 117% and 107% | [6] 92.1% | [7] 77.2% and 105% | [20] 100% and 106% | [8] 104% and 108% | [9] 102% and 116% | [10] 121% | [11] 99.3% | [12] 114% | [13] 101% and 94.3% | [14] 106% and 127% | [15] 103% and 107% | [16] 117% and 93.9% | [17] 104% and 96.6% | [18] 94.9% and 101% | [19] 98.4% and 106%

O=Nc1ccc(O)cc1
inactive: [1] 78.9% and 94.9% | [2] 95.5% and 109% | [3] 104% and 97.4% | [4] 101% and 97.3% | [5] 109% and 96.9% | [6] 90.4% and 101% | [7] 87.8% and 78.5% | [20] 99% and 93.9% | [8] 98.2% and 110% | [9] 104% and 111% | [10] 97.1% and 114% | [11] 109% and 98.1% | [12] 107% and 135% | [13] 84.9% and 68.5% | [14] 99.3% and 112% | [15] 88.7% and 93.4% | [16] 99.5% and 105% | [17] 90.2% and 91.5% | [18] 108% and 96.8% | [19] 97.8% and 102%

Cc1ncsc1CCO
inactive: [1] 96% and 94.8% | [2] 95.8% and 103% | [3] 126% and 89.4% | [4] 103% and 106% | [5] 118% and 106% | [6] 91.2% and 97.8% | [7] 94.5% and 85.9% | [8] 105% and 96.9% | [9] 118% and 116% | [10] 112% and 105% | [11] 103% and 108% | [12] 118% and 86.2% | [13] 103% and 105% | [14] 99% and 133% | [15] 101% and 94.3% | [16] 101% and 100% | [17] 111% and 99.6% | [18] 106% and 92.9% | [19] 107% and 95.3%

CCN(CC)CCOc1ccc2c(c1)C(=O)c1cc(OCCN(CC)CC)ccc1-2
inactive: [1] 79.5% and 71.2% | [2] 99.7% and 73% | [3] 85.8% and 60.6% | [4] 58.3% and 38.2% | [5] 46.2% and 12.9% | [6] 20% | [7] 99.6% and 69.6% | [20] 55.8% and 50.6% | [10] 74.6% and 64.7% | [12] 98.2% and 80.2% | [13] 65.5% and 78.5% | [14] 71.4% | [15] 75.1% and 54.8% | [16] 82.6% and 71.5% | [17] 50% and 38.4% | [18] 89.9% and 88.6% | [19] 91.7% and 83.4%
41.7% (inactive) and -9.47% (active): [11]
11.3% (inactive) and -4.52% (active): [9]
63.3% (inactive) and -30.9% (active): [8]

O=C(O)C1C2C=CC(C2)C1C(=O)O (stereo not drawn)
101% (inactive) and 9.77% (active): [16]
inactive: [1] 104% and 30.6% and 111% | [2] 105% and 38.6% and 91.2% | [3] 99.3% and 38.9% and 104% | [4] 114% and 30.1% and 92.8% | [5] 104% and 13.9% and 105% | [6] 98.6% and 98.2% | [7] 87.1% and 102% | [20] 93.5% and 13.4% and 97.7% | [8] 105% and 28.3% and 104% | [9] 115% and 46.9% and 118% | [10] 113% and 33% and 117% | [11] 107% and 21.5% and 95.5% | [12] 109% and 70% | [13] 101% and 66.9% and 124% | [14] 116% and 38.8% and 96.9% | [15] 115% and 38.7% and 105% | [17] 113% and 27.8% and 99.6% | [18] 99.8% and 35.6% and 97.9% | [19] 115% and 39.1% and 105%

CN1CCN(Cc2occc(=O)c2O)CCN(C)CCN(Cc2occc(=O)c2O)CC1
inactive: [1] 94.6% and 49.4% | [2] 94.7% and 70.5% | [3] 105% and 74.9% | [4] 97.1% and 58.9% | [6] 83.8% and 68.4% | [7] 104% and 45.8% | [8] 93.3% and 50% | [9] 102% and 29.7% | [10] 124% and 61.6% | [11] 101% and 16.6% | [12] 106% and 72% | [13] 106% and 62.3% | [14] 96.6% and 72.9% | [15] 113% and 63.7% | [16] 102% and 76.2% | [17] 93.7% and 48% | [18] 61.6% | [19] 105% and 52.9%
105% (inactive) and 6.42% (active): [5]

CC(C)C(=O)Nc1ccc([N+](=O)[O-])c(C(F)(F)F)c1
inactive: [1] 89.5% and 93.9% | [2] 72.5% and 82.8% | [3] 104% and 113% | [4] 94.9% and 84.2% | [5] 83.8% and 109% | [6] 53.9% and 91.1% | [7] 79.2% and 79.1% | [8] 96.4% and 87.2% | [9] 93.5% and 117% | [10] 74% and 113% | [11] 57.1% and 62.1% | [12] 83.3% and 88% | [13] 84.7% and 102% | [14] 104% | [15] 88.6% and 102% | [16] 76.7% and 92% | [17] 96.9% and 92.7% | [18] 108% and 112%

COc1ccccc1/C=N\N=C(N/N=C/c1ccccc1OC)N/N=C/c1ccccc1OC
inactive: [1] 58% and 27.5% | [2] 85.7% and 46.5% | [3] 56.5% and 15.1% | [4] 74.8% and 26.9% | [5] 46.3% and 12.8% | [6] 68.2% and 15.3% | [7] 38.6% and 17.3% | [8] 74.4% and 35.8% | [9] 75.6% and 34.6% | [10] 71.5% and 53.4% | [11] 34.1% and 11.4% | [12] 52.1% | [13] 73.8% and 51.3% | [14] 94.5% and 60.1% | [15] 63.6% and 25.6% | [16] 52.1% | [17] 83.7% and 42.1% | [18] 90.9% and 31%

CCCCCn1sc(=O)n(Cc2ccc(CNC(=O)C(C)c3ccc(CC(C)C)cc3)cc2)c1=O (stereo not drawn)
85.4% (inactive) and -59.6% (active): [7]
99.9% (inactive) and -93.4% (active): [10]
99.1% (inactive) and -43.2% (active): [4]
102% (inactive) and -73.4% (active): [1]
99.8% (inactive) and -72.1% (active): [12]
93.6% (inactive) and -92.8% (active): [17]
inactive: [2] 94.3% and 37.3% | [3] 99.5% and 67.6% | [5] 102% and 22.9% | [16] 94.3% and 47.1%
active: [11] 2.12% | [14] -91.7%
94.5% (inactive) and -59.7% (active): [15]
95.8% (inactive) and -86.5% (active): [8]
93.3% (inactive) and -54.7% (active): [13]
73.6% (inactive) and -66.2% (active): [6]
96.7% (inactive) and -19.5% (active): [18]
122% (inactive) and -57.5% (active): [9]
